According to PubChem BioAssay (NCI):
Compounds without any hit were thinned out: in the full panel of roughly 83,000, 20% have a hit.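 Cell lines were cultured in 96-well plates, exposed to a single compound concentration, and assessed for percent growth 48 hours later.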 Calls of active or inactive are those of the source. Rule for the calls: active = growth percent below 10; inactive = the rest.

Experiments:
Experiment in all cases: NCI-60 one-dose screen, 48 h (100 = growth as untreated, 0 = no growth, -100 = all killed)
[1] = tested on: MALME-3M melanoma; settings: 10 µM unless noted
[2] = tested on: RXF 393 renal; settings: 10 µM unless noted
[3] = tested on: SF-295 CNS; settings: 10 µM unless noted
[4] = tested on: SNB-19 CNS; settings: 10 µM unless noted
[5] = tested on: U251 CNS; settings: 10 µM unless noted
[6] = tested on: SK-MEL-2 melanoma; settings: 10 µM unless noted
[7] = tested on: A498 renal; settings: 10 µM unless noted
[8] = tested on: OVCAR-5 ovarian; settings: 10 µM unless noted
[9] = tested on: OVCAR-4 ovarian; settings: 10 µM unless noted
[10] = tested on: SK-OV-3 ovarian; settings: 10 µM unless noted
[11] = tested on: IGROV1 ovarian; settings: 10 µM
[12] = tested on: BT-549 breast; settings: 10 µM
[13] = tested on: MDA-MB-435 melanoma; settings: 10 µM unless noted
[14] = tested on: K-562 leukemia; settings: 10 µM unless noted
[15] = tested on: SNB-75 CNS; settings: 10 µM unless noted
[16] = tested on: HL-60(TB) leukemia; settings: 10 µM unless noted
[17] = tested on: SR leukemia; settings: 10 µM
[18] = tested on: OVCAR-8 ovarian; settings: 10 µM unless noted
[19] = tested on: M14 melanoma; settings: 10 µM unless noted
[20] = tested on: CCRF-CEM leukemia; settings: 10 µM unless noted

Measured: growth

CNC(=O)Oc1cccc(OC)c1
inactive: [1] 115% | [2] 111% | [3] 121% | [4] 103% | [5] 110% | [6] 89.8% | [7] 87.8% | [8] 113% | [9] 105% | [10] 118% | [11] 118% | [12] 103% | [13] 95.5%

CC(=O)[O][Hg][c]1nc2c(c(=O)n(C)c(=O)n2C)n1C
inactive: [14] 60.3% | [1] 49.8% | [2] 97.6% | [3] 98.9% | [15] 77.8% | [4] 98.2% | [5] 88.3% | [6] 98.6% | [7] 125% | [16] 104% | [17] 41.3% | [18] 95.2% | [8] 117% | [9] 95.1% | [10] 115% | [11] 81% | [12] 111% | [13] 92.4%

COC(=O)C1CC2c3ccccc3C1c1ccccc12 (configuration not stated)
inactive: [14] 102% | [1] 90.6% | [2] 94.6% | [3] 87.3% | [19] 107% | [15] 94.5% | [4] 117% | [5] 101% | [6] 103% | [7] 98.4% | [16] 108% | [20] 83.4% | [17] 93.9% | [8] 104% | [9] 106% | [10] 99.1% | [11] 96.6% | [12] 120% | [13] 107%

O=C1NC2(CCNCC2)Nc2ccccc21
inactive: [1] 117% | [2] 111% | [3] 107% | [19] 100% | [15] 82.8% | [4] 96.2% | [5] 91.2% | [6] 98.1% | [7] 95.5% | [16] 95.6% | [20] 94.9% | [17] 86.9% | [18] 84.4% | [8] 115% | [9] 116% | [10] 103% | [11] 113% | [12] 108% | [13] 104%

CC1(C)N=C(N)N=C(N)N1c1ccc(OCCCCNC(=O)c2ccc(S(=O)(=O)F)cc2)c(Cl)c1
inactive: [14] 16.2% | [1] 71.3% | [2] 76.3% | [19] 70.1% | [15] 87.7% | [5] 57.2% | [6] 82.4% | [7] 105% | [16] 36.2% | [20] 31% | [17] 34.8% | [18] 32.7% | [8] 56.2% | [9] 107% | [10] 101% | [11] 33.7% | [12] 79.5% | [13] 30.6%

CC12CCC(=O)C=C1C(O)CC1C2CCC2(C)C(O)CCC12 (configuration not stated)
inactive: [14] 105% | [1] 95.9% | [2] 113% | [3] 105% | [4] 101% | [5] 97.3% | [6] 105% | [7] 89.6% | [16] 101% | [20] 103% | [17] 106% | [8] 108% | [9] 104% | [10] 115% | [11] 106% | [12] 117% | [13] 112%

C[CH2][Pb]([CH2]C)([CH2]C)[O]C(=O)c1ccc(N)cc1
active: [13] -72.9%
inactive: [14] 38.6% | [1] 40.3% | [2] 34.2% | [3] 91.2% | [15] 47.2% | [5] 77.4% | [6] 39.3% | [7] 60.3% | [16] 56.1% | [18] 82.1% | [8] 85.1% | [9] 57% | [10] 76.4% | [11] 61.9% | [12] 56.9%

O=[N+]([O-])c1ccc(F)c([N+](=O)[O-])c1F
inactive: [14] 11.1% | [1] 96% | [2] 109% | [3] 104% | [15] 116% | [4] 115% | [5] 101% | [6] 93.7% | [7] 93.7% | [16] 92.2% | [20] 61.7% | [18] 104% | [8] 107% | [9] 116% | [10] 105% | [11] 105% | [13] 103%
active: [17] 8.94%

COc1ccc(-c2ccc(OC)c(OC)c2OC)cc1
active: [3] -9.72% | [19] 3.01% | [15] -11% | [16] -19.1% | [10] 7.71% | [13] -24%
inactive: [14] 10.1% | [1] 33.2% | [2] 11.2% | [4] 38.9% | [5] 22.9% | [6] 24% | [20] 10.1% | [17] 16.9% | [18] 21.7% | [8] 58% | [9] 70.6% | [11] 37.1% | [12] 20.2%
